# From PubChem BioAssay
# TDP43 rescue: rescues yeast growth from TDP-43 toxicity; AID 652104; 410,000 tested, 1.8% active; TDP-43 expressing yeast growth rescue, BacTiter-Glo, 24 h; Potency, µM (highest dose often 46.1 µM), inactives show at the top dose growth rescue (activation), actives largely listed as activators; also: % of control where 0% means no effect; nearly all actives have a fitted effect of over 50% in size
#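 Cell-based yeast growth screen: TDP-43 expression induced in galactose, inoculum OD600=0.02 after raffinose pregrowth to mid-log. Read-out BacTiter-Glo luminescence at 24 hr, 30 deg C; inhibition of toxicity seen as signal increase.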
# Mito fusion yeast: blocks mitochondrial division or promotes mitochondrial fusion | S. cerevisiae fusion-defective mutant growth rescue, CellTiterGlo 48 h | Potency, µM (titrated, usually from 46.1 µM), without a hit: at the highest dose growth rescue (activation), most hits filed as activators | 320,000 tested, 0.23% active; also: % of control where 0% means no effect; nearly all actives have a fitted effect of over 45% in size
#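 S. cerevisiae fusion-defective temperature-sensitive mutants (e.g. fzo1-1, mgm1-5) grown 48 h at 37C in YPEG (ethanol/glycerol non-fermentable) medium with 23 nl compound per well; growth rescue read as CellTiterGlo luminescence.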
# FUS suppressor: rescues growth of FUS-expressing yeast; Potency, µM (top dose mostly 76.6 µM), actives largely listed as activators; S. cerevisiae FUS-expressing, growth rescue, OD600, 24 h; AID 1347120; 390,000 tested, 0.24% active;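 also: plate controls were DMSO vehicle for no effect and reference control for full effect; nearly all actives have a fitted effect of over 55% in size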
#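 Read-out: OD at 600 nm after 24hr at 30C, reporting rescue of FUS-induced yeast toxicity. Cells at OD 0.005 in galactose (2%) minimal medium; compounds tested in a dilution series; CP55940 titration from 92uM final as control.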
# Abeta yeast res: A-beta toxicity reversal in yeast; AID 1347071; 410,000 tested, 0.063% active; yeast expressing A-beta42, growth rescue, OD600, 48 h; response scale: 0% DMSO, 100% iron-clioquinol control; Potency, µM (highest dose often 46.1 µM), hits mostly activators; also: nearly all actives have a fitted effect of over 55% in size
#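 Yeast growth medium received pinned compounds, then yeast cells expressing toxic A-beta were added; plates incubated at 30 C for 48 hr. Growth read as absorbance at 600 nm, normalized to DMSO and equimolar FeCl3 plus clioquinol controls.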
# aSyn rescue: rescues yeast growth from alpha-synuclein toxicity; Yeast expressing alpha-synuclein, growth rescue, BacTiter-Glo, 24 h; Potency, µM (titrated, usually from 46.1 µM), without a hit: top-dose growth rescue (activation), usual class: activators; 370,000 tested, 0.14% active; also: % of control where 0% means no effect; nearly all actives have a fitted effect of over 65% in size
#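 Rescue of yeast growth: cells expressing toxic alpha-synuclein, induced in galactose at OD600 0.02, incubated with compound 24 h at 30 C. ATP luminescence quantified growth; inhibitors of toxicity appear as activators.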
# Starred values were filed as active, the others as inactive; i = inactive; u = inconclusive; x = no result given; [ ] = dose if it differs, or a comment. In the library only some 2.2% were active in any assay of this set; here they are far more common. Calls follow the shape of the dose curve; as a rule, active = well fitted curve in the direction sought with a large enough effect; inconclusive = small, poorly fitted or top-dose-only effect, or another doubt; inactive = no such curve, though single readings can be large; an effect the other way counts as inactive or inconclusive. Potency is read from the fitted curve at half-maximal effect.
SMILES,TDP43 rescue,Mito fusion yeast,FUS suppressor,Abeta yeast res,aSyn rescue
COc1ccc(N2CCN(CCS(=O)(=O)c3cc(Cl)ccc3Cl)CC2)cc1,13µM*,3%,i,i,-2%
COc1ccccc1OCCNC(=O)C(=O)c1c[nH]c2ccccc12,u,8%,i,i,12%
COc1ccc2c(c1)OC[C@H]1[C@H]2N2C(=O)c3cc(OC)ccc3NC(=O)[C@@]2(C)[C@H]1c1ccccc1,5µM*,-20%,i,i,20%
O=C(c1ccco1)c1cn(CCOc2ccc(Cl)cc2)c2ccccc12,6%,x,i,i,x
CC(C)[C@@H]1CC[C@@H](C)c2c(-c3ccccc3)n[nH]c21,11µM*,-19%,i,i,u
Cc1ccc(-c2nc(CCNC(=O)C(=O)Nc3ccc(C)c(Cl)c3)cs2)cc1,14%,x,i,i,x
COc1ccc(F)cc1-c1cc(C(=O)Nc2ccc(C)c(NS(C)(=O)=O)c2)[nH]n1,0%,x,i,i,-6%
CCOc1ccccc1N1CCN(C(=O)c2ccc(-c3ccc(OC(C)=O)cc3)cc2)CC1,20µM*,u,u,i,1%
CC(=O)/C(CN1CCCCC1)=N\O,-11%,1%,i,i,4%
Cc1ccc(C(C[N+](=O)[O-])c2c(N)n(C)c(=O)n(C)c2=O)cc1 (stereo unspecified),u,-9%,i,i,u
CC1(C)N=C(SCC(=O)Nc2ccc(Cl)cc2)C(c2ccccc2)=N1,32µM*,6%,i,i,0%
CCSc1nnc(NC(=O)CSc2nccn2-c2cccc(C)c2C)s1,16µM*,9%,i,i,4%
COc1cc(-c2csc(N3CCC(C(N)=O)CC3)n2)cc(OC)c1OC,x,x,i,x,x
Cc1ccc(N2CCN(C(=O)Cn3ncc4c([nH]c5ccc(C)cc54)c3=O)CC2)c(C)c1,13%,x,i,i,x
CC(C)c1nc(SCC(=O)N2CCCC2)c2c(=O)n(C)c(=O)n(C)c2n1,-26%,x,i,i,3.5µM*
COc1ccccc1NC(=O)C1=C(C)Nc2nc3ccccc3n2C1c1ccccc1Cl (stereo unspecified),18%,x,i,i,x
Cc1nc2cc(C(=O)N3CCN(C(=O)C(C)(C)C)CC3)ccc2n1C1CCCC1,x,x,i,x,x
COc1ccc(CCNC(=O)c2ccc3c(Cl)c4c(nc3c2)CCCC4)cc1OC,0%,x,i,i,x
COc1cccc(/C(C)=N/NS(=O)(=O)c2ccc(Cl)cc2)c1,-13%,2%,i,i,1%
Cc1cccc(COc2ccccc2C(=O)N(C)CC(=O)Nc2cccc(F)c2)c1,25µM*,u,i,i,0%[1.84 µM]
CCc1nc(SCc2cc(Cl)ccc2OC)n[nH]1,u,17%,i,i,16µM*
COc1ccc(OCC(=O)Nc2ccccc2N2CCCCC2)cc1,11µM*,-8%,i,i,16%
O=C(NC1CCSc2ccccc21)c1cc([N+](=O)[O-])ccc1N1CCOCC1 (stereo unspecified),35µM*,-37%,i,i,-1%
COC(=O)c1ccc2c(=O)n(CCc3ccc(S(N)(=O)=O)cc3)c(SCC(=O)C(C)(C)C)nc2c1,18%,x,i,i,x
CCOc1ccc(NC(=O)CN2C(=O)C(c3ccc(Cl)cc3)=NC2(C)C)cc1,24%,x,i,i,x
SMILES,TDP43 rescue,Mito fusion yeast,FUS suppressor,Abeta yeast res,aSyn rescue
c1coc(CNc2ncnc3sc4c(c23)CCCCC4)c1,13µM*,2%,i,i,0%
Cc1cccc(-n2ncc3c(Nc4ccc(Oc5ccc(Cl)cc5)cc4)ncnc32)c1,0%,x,i,i,x
Cc1cccn2c(=O)c3cc(C(=O)NCc4ccccc4)c(=N)n(CCOCCO)c3nc12,3%,x,i,i,x
CN(CC(=O)Nc1cccc(F)c1)C(=O)/C=C/c1cc(Br)ccc1OC(F)F,20µM*,u,i,i,4%
Cc1ccc(SCC(=O)c2cc(C)c(O)c(C)c2)cc1,18µM*,16%,i,i,-1%
COc1cc(OC)nc(-n2ncc(Br)c(Br)c2=O)n1,11µM*,u,i,i,9%
O=C(N/N=C\c1ccc([N+](=O)[O-])o1)C1COc2ccccc2O1 (stereo unspecified),u,7%,i,i,6%
COc1ccc(NC(=O)Nc2ccc3c(c2)C(=O)N([C@H](C)CO)C[C@H](C)[C@@H](CN(C)Cc2ccc(Cl)c(Cl)c2)OCCCC[C@@H](C)O3)cc1,6%,x,u,i,-2%
CCc1ccc2oc(C(=O)N3CCN(c4ccccc4OC)CC3)cc(=O)c2c1,20µM*,16%,i,i,14%
O=C(c1ccc2c(c1)N(Cc1ccc(Cl)cc1)C(=O)c1ccccc1S2(=O)=O)N1CCCCCC1,18%,x,28µM*,i,x
O=C(Nc1ccccc1-c1ccccc1)c1ccc(Br)o1,22µM*,20%,i,i,-12%
O=S(=O)(NCCc1csc(-c2cccnc2)n1)c1ccc(Cl)s1,14µM*,22%,i,11µM*,-2%
Cc1ccc(CN2C(=O)[C@@H]3Cc4c([nH]c5ccccc45)C(C)(C)N3C2=O)cc1,x,x,i,u,x
Cc1ccccc1OCc1ccc(-c2nc(C#N)c(NCc3cccnc3)o2)o1,2%,x,u,i,x
CCc1ccc2c(-c3cccc(Cl)c3)nc(=O)n(CC)c2n1,x,12µM*,x,x,-1%
C=CCNC(=O)NCC1CCN(Cc2ccc(OC)cc2)CC1,x,x,i,x,x
